Assay outcomes as filed in PubChem BioAssay.
FBPA Giardia inh: Giardia lamblia aldolase inhibition. purified Giardia FBPA. 0.71% of 290,000 active. A8B2U2. Potency, µM (titrated, usually from 59.6 µM), for inactives: at the top dose activity, negative = inhibition, hits mostly inhibitors. AID 2451; also: potency is read from the fitted curve at half-maximal effect; % is scaled to controls: 0 for no effect and ±100 for the full control effect; nearly all actives have a fitted effect of over 55% in size
Target sequence (A8B2U2 whole entry, looked up): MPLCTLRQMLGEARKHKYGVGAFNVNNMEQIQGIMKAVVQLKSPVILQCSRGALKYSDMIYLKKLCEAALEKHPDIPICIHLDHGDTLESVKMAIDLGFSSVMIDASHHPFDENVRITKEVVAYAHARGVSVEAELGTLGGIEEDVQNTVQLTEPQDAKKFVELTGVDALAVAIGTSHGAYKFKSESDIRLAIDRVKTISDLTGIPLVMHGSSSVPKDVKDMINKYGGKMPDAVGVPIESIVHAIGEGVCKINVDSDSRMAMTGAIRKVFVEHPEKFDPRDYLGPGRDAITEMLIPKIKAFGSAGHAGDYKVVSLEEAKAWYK
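40 nM FBPA preincubated 10 min at RT with compound (up to 57.5 uM final), then substrate plus GAPDH/TPI/NAD/arsenate coupling and diaphorase/resazurin added. Fluorescence read after 20 min at RT, 525/598 nm.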
RE007 growth inh: less growth of the S. pombe RE007 Vpr strain. S. pombe RE007 Vpr strain, BacTiter-Glo ATP luminescence, 24 h. Potency, µM (series often up to 92.2 µM), for the others: top-dose activity change, negative = less growth, most hits filed as inhibitors. 0.21% of 360,000 active. AID 651644; active = well fitted falling curve with a large enough effect; inconclusive = small, poorly fitted or top-dose-only effect; inactive = no such curve, though single readings can be large or run the other way; also: potency is read from the fitted curve at half-maximal effect; % is scaled to controls: 0 for no effect and ±100 for the full control effect; nearly all actives have a fitted effect of over 50% in size
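Fission yeast RE007 carrying one integrated HIV-1 vpr copy, seeded at OD 0.01 in PMG+AL medium with 23 nL pinned compound. Grown 24 h at 30 degrees; viability read by BacTiter-Glo luminescence after 5 min.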
LmPK inhibitor: inhibitors of Leishmania mexicana pyruvate kinase; purified LmPK, Kinase-Glo ATP luminescence, 1 h; AID 1721; Potency, µM (series often up to 57.5 µM), without a hit: top-dose activity change, negative = inhibition, hits mostly inhibitors; 0.37% of 290,000 active; Q27686; also: potency is read from the fitted curve at half-maximal effect; % is scaled to controls: 0 for no effect and ±100 for the full control effect
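Screened at intermediate enzyme activity to detect both inhibitors and activators: LmPK at 0.1 nM, with a 0.5 nM enzyme column as activation reference. PEP 0.5 mM, ADP 0.1 mM; ATP detected by luminescence after 1 h.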
Shiga toxin inh: inhibitors of Shiga toxin in Vero cells. 9.2% of 290,000 active. inhibition, % at 38.7 µM. AID 2315. Vero cells, Shiga toxin protein synthesis inhibition reporter; in the data active = inhibition mostly above about 28%, no sharp cut-off; inactive = mostly below about 43%; also: 0% is about no effect
Cycloheximide cs: counter-screen for Shiga toxin inhibitors: cycloheximide protein synthesis inhibition; cell reporter, cycloheximide protein synthesis inhibition counterscreen; max response, %; 12% of 300,000 active; AID 2314; in the data active = max response mostly above about 13%, no sharp cut-off; inactive = mostly below about 14%; also: read at 38.3 µM for the half of the compounds with a filed dose; 0% is about no effect
Tb PYK inh: blocks Trypanosoma brucei pyruvate kinase. TbPYK enzyme, Kinase-Glo Plus ATP luminescence, 45 min. Potency, µM (top dose mostly 76.8 µM), for inactives: at the top dose activity, negative = inhibition, most hits filed as inhibitors. 0.12% of 410,000 active. AID 624173; also: potency is read from the fitted curve at half-maximal effect; % is scaled to controls: 0 for no effect and ±100 for the full control effect; nearly all actives have a fitted effect of over 50% in size
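Enzyme and substrate buffer are dispensed first and compound is pin-transferred. ADP at 130 uM final then starts the reaction, which runs 45 min at room temperature. Detection reagent is added for 10 min before luminescence is imaged.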
* hit, by the source's call; ? = inconclusive; nt = not tested or not shown; [ ] = remark or other dose. This is one part of a sample in which hits are shown more often than they occur. Unless noted, calls follow the shape of the dose curve; as a rule, active = well fitted curve in the direction sought with a large enough effect; inconclusive = small, poorly fitted or top-dose-only effect, or another doubt; inactive = no such curve, though single readings can be large; an effect the other way counts as inactive or inconclusive.

SMILES	FBPA Giardia inh	RE007 growth inh	LmPK inhibitor	Shiga toxin inh	Cycloheximide cs	Tb PYK inh
NS(=O)(=O)c1ccc(N/N=C/c2cn(-c3ccccc3)nc2-c2cccs2)cc1	2%	-5%	-2%	39*	9.3*	-13%
NC(=O)c1ccc2nc(-c3ccc(Oc4ccc(Cl)cc4)cc3)[nH]c2c1	-12%	nt	nt	45*	16	nt
CCCCCOc1ccc(C(C)(O)C(CN2CCOCC2)c2ccccc2)cc1 (centres undefined)	1%	-28%	-1%	9	-2	-3%
Cc1cc(C(=O)COC(=O)c2ccc(O)cc2)c(C)n1Cc1ccco1	5%	6%	-1%	66*	67*	-4%
COc1ccc(-n2cnc3ccccc32)cc1	-2%	-1%	1%	28	20	-3%
COc1ccc(N(CC(C)C)S(=O)(=O)c2nnc(NC(=O)c3cccs3)s2)cc1	nt	nt	nt	nt	nt	-2%
CCc1ccc(/C=c2\s/c(=C\C(=O)C(C)(C)C)[nH]c2=O)cc1	-7%	-2%	-3%	-28	18	-5%
Cc1cccc(C(=O)Nc2nc3c(s2)CCCC3)c1	nt	nt	nt	nt	nt	-8%
O=C(Nc1nc2ccccc2c2nc3ccccc3n12)c1ccc(F)cc1	1%	nt	3%	-5	-6	nt
O=C(Nc1ccc(N2CCCCC2)cc1)c1cccnc1	-6%	-8%	-8%	129*	22*	-9%
COc1ccc(-c2nnn(Cc3ccccc3)n2)cc1OC	0%	-15%	3%	nt	11*	2%
COCCNC(=O)C1=CC(c2ccc3c(c2)OCO3)=NS(=O)(=O)N1C	nt	nt	nt	nt	nt	-3%
CCC1=Nc2cc(C(=O)NC3CCCC3)ccc2Sc2ccc(Br)cc21	nt	nt	nt	nt	nt	-3%
COc1ccc(CNC(=O)Nc2ccc(C)c(C)c2)cc1	-2%	21%	0%	32	33*	2%
c1ccc(SCc2cc(-c3ccccc3)no2)cc1	0%	6%	-3%	82*	39*	8%
COc1ccc(CNC(=O)C/C(C)=N/NC(=O)c2ccc(OC)cc2OC)cc1	5%	-6%	6%	47*	14	5%
O=C(NNC(=O)c1cc(-c2cccnc2)nc2ccccc12)Nc1ccc(Cl)cc1	-9%	-17%	-3%	36	45*	-6%
CN(C)CCCNc1ncnc2c1cnn2-c1ccccc1	-6%	-1%	-1%	72*	49*	-8%
CN1CCN(CCCNC(=O)Cn2c(-c3cccs3)cc3cc(Cl)ccc32)CC1	nt	nt	nt	nt	nt	-2%
O=C(CSc1nc2ccccc2n1Cc1c(F)cccc1Cl)N1CCN(c2ccc(F)cc2)CC1	nt	nt	nt	nt	nt	1%
O=C(Nc1cc2c(cc1Br)OCCO2)c1cccs1	-4%	-19%	-13%	181*	42*	1%
O=C(N/N=C\c1ccc(F)cc1)c1csnn1	-1%	3%	-27%	106*	44*	-6%
CN(CC(=O)NCCc1ccccc1)S(=O)(=O)c1ccc(Br)s1	8%	-3%	-6%	46*	28*	-1%
CCOC(=O)C1(CC2CCCCO2)CCN(Cc2c(C)cc(C)cc2-n2cccn2)CC1 (centres undefined)	5%	-6%	0%	3	-3	0%
Cc1cccc(N2CCN(C(=S)c3ccc(-c4ccccc4[N+](=O)[O-])o3)CC2)c1	-24%	24%	-2%	-2	1	0%
SMILES	FBPA Giardia inh	RE007 growth inh	LmPK inhibitor	Shiga toxin inh	Cycloheximide cs	Tb PYK inh
O=C(COc1ccc(C(=O)NCCc2ccccc2)cc1)Nc1ccccc1	1%	2%	4%	-8	-2	3%
Nc1ccc(S(=O)(=O)Nc2nc3ccccc3o2)cc1	?	12%	0%	nt	1	3%
Cc1nc2nc(-c3ccco3)nn2c(C)c1Cl	0%	-16%	-14%	8	14*	1%
CC(C)CN1CCC(=O)N(CCOc2ccccc2)CC1	-3%	-3%	7%	28*	28*	-5%
O=C(Nc1ccccc1)ON=C1CCCC1	1%	-23%	-27%	39	23*	0%
CCn1ncc(C2=NOC(C(=O)Nc3cccnc3)C2)c1C (centres undefined)	-1%	0%	2%	13	19*	4%
Cc1cc(O)c(NC(=O)c2ccco2)cc1C	-12%	?	-29%	99*	57*	1%
O=C(N/N=C/c1ccc(OCC(=O)N2CCCCC2)cc1)c1ccccc1O	2%	2%	-3%	22	12	1%
CN(C)CCCN1C(=O)c2oc3ccc(Cl)cc3c(=O)c2C1c1cccnc1 (centres undefined)	6%	-4%	1%	2	5	7%
Cc1ccc2nc(-c3ccsc3)c(Nc3ccc(Cl)cc3)n2c1	nt	nt	nt	nt	nt	-5%
O=[N+]([O-])c1ccc(/C=N/NC(=S)Nc2ccc(Cl)cc2Cl)s1	-27%	2%	-4%	22	11	-5%
CN(C)c1ccc(CNC(=O)CCCN2C(=O)CCn3nc(-c4cccn4C)cc32)cc1	nt	nt	nt	nt	nt	-3%
Cc1cc(-c2ccc(S(=O)(=O)Nc3ccccc3F)s2)on1	nt	nt	nt	nt	nt	-2%[15.4 µM]
O=C(c1ccc(F)cc1)c1cn(Cc2ccccc2)c2cc3c(cc2c1=O)OCO3	nt	nt	nt	nt	nt	3%
O=C(NCCN1CCC(Cc2ccccc2)CC1)C1CCN(S(=O)(=O)N2CCC3(CC2)OCCO3)CC1	4%	-6%	7%	-6	-2	-1%
Cc1nc2c(-c3ccc(F)cc3)cnn2c(N)c1-c1ccccc1	14%	-29%	2%	140*	59*	2%
CC(C)c1cc(C(=O)N2CCN(C(c3ccccc3)c3ccccc3)CC2)no1	-3%	1%	-1%	32*	29*	-3%
CC(=O)Nc1ncc([N+](=O)[O-])s1	nt	nt	nt	nt	nt	2%
CCOc1ccc(C(c2c(NC(=O)c3ccco3)sc(C)c2C)N2CCOCC2)cc1 (centres undefined)	nt	6%	nt	nt	nt	-1%
CCc1ccc(C2CC(=O)c3c([nH]c(C(=O)OCCOc4ccccc4)c3C)C2)cc1 (centres undefined)	nt	nt	nt	nt	nt	-5%
COC(=O)c1c(NC(C)=O)c2c3c(sc2n1Cc1cc(C)ccc1C)CCCC3	nt	nt	nt	nt	nt	-1%
Cc1ccccc1OCCSc1nnc(C)n1-c1ccccc1	2%	9%	0%	31	19*	0%
Cc1cccc(Oc2nc3ccccn3c(=O)c2/C=C(\C#N)c2nc3ccccc3s2)c1C	nt	nt	nt	nt	nt	-34%
COC(=O)C1=C(C)OC(N)=C(C#N)C1c1cc2cc(C)ccc2nc1Cl (centres undefined)	?	-1%	3%	3	-2	0%
O=c1[nH]c(/C=C/c2ccccn2)nc2ccccc12	-8%	-17%	-6%	70*	56*	-2%
Cc1ccccc1OCC(=O)N(Cc1ccc(C(C)C)cc1)C1CCS(=O)(=O)C1 (centres undefined)	nt	nt	nt	nt	nt	1%
N#CCCN1CCN(C(=S)c2ccc(-c3cccc(Cl)c3)o2)CC1	-19%	4%	5%	103*	45*	-7%
CCOc1ccc(CNC(=O)c2cc3cc(S(=O)(=O)N4CCCCC4)ccc3n2C)cc1	nt	nt	nt	nt	nt	5%
